# About 79,000 compounds went through this panel and 15% of them were active in at least one assay; those are over-represented in the sample as a whole. A number with no mark means an inactive call. The source made the active and inactive calls. Rule as the data show it: active = growth inhibition above about 70%; inactive = the rest.
# Assays:
# [1] = NCI Yeast Anticancer Drug Screen. Data for the rad52 strain (AID 147);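 also: 0% = growth of vehicle-treated control cultures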; settings: S. cerevisiae rad52 mutant growth inhibition, stronger effect = higher value
# Summary of the method: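 Read-out: growth inhibition versus vehicle-treated controls. Cells were a DNA repair-deficient yeast strain treated with compounds.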
# [2] = NCI Yeast Anticancer Drug Screen. Data for the rad50EPP+ strain (AID 151);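 also: 0% = growth of vehicle-treated control cultures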; settings: S. cerevisiae rad50 mutant strain, stronger effect = higher value
# Summary of the method: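 Growth inhibition read against vehicle controls in rad50EPP+ yeast, a strain altered in DNA damage repair, after compound exposure.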
# [3] = NCI Yeast Anticancer Drug Screen. Data for the mgt1 strain (AID 153); settings: S. cerevisiae mgt1 mutant growth inhibition, stronger effect = higher value
# Summary of the method: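 mgt1 yeast grown with test compound; read-out is growth inhibition versus vehicle-treated cultures.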
# [4] = NCI Yeast Anticancer Drug Screen. Data for the rad50 strain (AID 155);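 also: 0% = growth of vehicle-only cultures of the same strain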; settings: S. cerevisiae rad50 strain growth inhibition, stronger effect = higher value
# Summary of the method: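 Inhibition values express reduced yeast growth in compound-treated cultures relative to vehicle-treated controls.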
# [5] = NCI Yeast Anticancer Drug Screen. Data for the mec2-1 strain (AID 157); settings: S. cerevisiae mec2-1 strain, stronger effect = higher value
# Summary of the method: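 Yeast mec2-1 mutant treated with compound. Readout: growth inhibition vs vehicle controls.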
# [6] = NCI Yeast Anticancer Drug Screen. Data for the rad14 strain (AID 159);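 also: 0% = growth of vehicle-treated control cultures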; settings: S. cerevisiae rad14 strain growth inhibition, stronger effect = higher value
# Summary of the method: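 A mutant yeast strain defective in DNA damage repair is treated with compound; inhibition of its growth is scored against untreated, vehicle-exposed cultures.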
# [7] = NCI Yeast Anticancer Drug Screen. Data for the sgs1 mgt1 strain (AID 161);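 also: 0% = growth of cultures given vehicle only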; settings: S. cerevisiae sgs1 mgt1 strain, stronger effect = higher value
# Summary of the method: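 Test agents were incubated with a DNA-repair-mutant yeast strain. Growth was then read and compared against vehicle-treated controls.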
# [8] = NCI Yeast Anticancer Drug Screen. Data for the CLN2oe strain (AID 163);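 also: 0% = growth of vehicle-only control cultures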; settings: S. cerevisiae CLN2oe strain, stronger effect = higher value
# Summary of the method: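 Read-out: yeast growth inhibition, expressed relative to vehicle-only controls. The strain bears an engineered cell-cycle alteration.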
# [9] = NCI Yeast Anticancer Drug Screen. Data for the cln2 rad14 strain (AID 165);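 also: 0% = growth equal to vehicle treated cultures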; settings: S. cerevisiae cln2 rad14 strain, stronger effect = higher value
# Summary of the method: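 cln2 rad14 yeast strain; compound exposure; growth inhibition read vs vehicle controls.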
# [10] = NCI Yeast Anticancer Drug Screen. Data for the bub3 strain (AID 167); settings: S. cerevisiae bub3 mutant strain, stronger effect = higher value
# Summary of the method: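 Steps: expose the mutant yeast strain to compound; grow alongside vehicle-treated cultures; measure growth; express inhibition against the vehicle cultures.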
# [11] = NCI Yeast Anticancer Drug Screen. Data for the wt2 strain (AID 169);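 also: 0% = growth of vehicle-treated yeast cultures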; settings: S. cerevisiae wt2 strain growth inhibition, stronger effect = higher value
# Summary of the method: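 Read-out: growth inhibition versus vehicle-treated control cultures after compound exposure of the yeast strain.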
# [12] = NCI Yeast Anticancer Drug Screen. Data for the mlh1 strain (AID 171);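 also: 0% = growth of vehicle-treated control cultures of the same strain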; settings: S. cerevisiae mlh1 strain growth inhibition, stronger effect = higher value
# Summary of the method: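 Read-out: growth inhibition versus vehicle controls. Strain: engineered yeast with a defined DNA repair or cell cycle defect, compound-treated.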
# [13] = NCI Yeast Anticancer Drug Screen. Data for the sgs1 strain (AID 173);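 also: 0% = growth of vehicle-only control cultures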; settings: S. cerevisiae sgs1 mutant, stronger effect = higher value
# Summary of the method: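 Read-out: yeast growth inhibition relative to vehicle controls, following compound exposure of a strain with a defined DNA repair/cell cycle alteration.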
# [14] = NCI Yeast Anticancer Drug Screen. Data for the mlh1 rad18 strain (AID 175); settings: S. cerevisiae mlh1 rad18 strain growth inhibition, stronger effect = higher value
# Summary of the method: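 Yeast w/ defined DNA-repair lesions; compound exposure; growth vs vehicle controls → % inhibition.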
# [15] = NCI Yeast Anticancer Drug Screen. Data for the rad18 strain (AID 177); settings: S. cerevisiae rad18 mutant growth inhibition, stronger effect = higher value
# Summary of the method: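 Readout: growth inhibition vs vehicle controls. Cells: genetically altered yeast strain, DNA repair defect.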
# [16] = at 5.0 µM (retest, dose inferred, filed as 0.5)
# [17] = at 50.0 µM (retest, dose inferred, filed as 5.0)
smiles,measurement,setting,value
Clc1ccc(SC(/C=C/NNC2=NC(c3ccccc3)C(c3ccccc3)=NN2)c2ccccc2)cc1 (stereo not drawn),growth inhibition,[1]; at 1.2 µM,0%
same,growth inhibition,[1]; at 3.7 µM,6%
same,growth inhibition,[1]; at 11.0 µM,11%
same,growth inhibition,[1]; at 33.0 µM,19%
same,growth inhibition,[1]; at 100.0 µM,83% (active)
same,growth inhibition,[2]; at 1.2 µM,2%
same,growth inhibition,[2]; at 3.7 µM,12%
same,growth inhibition,[2]; at 11.0 µM,7%
same,growth inhibition,[2]; at 33.0 µM,6%
same,growth inhibition,[2]; at 100.0 µM,0%
same,growth inhibition,[3]; at 1.2 µM,-5%
same,growth inhibition,[3]; at 3.7 µM,8%
same,growth inhibition,[3]; at 11.0 µM,-11%
same,growth inhibition,[3]; at 33.0 µM,8%
same,growth inhibition,[3]; at 100.0 µM,85% (active)
same,growth inhibition,[4]; at 1.2 µM,4%
same,growth inhibition,[4]; at 3.7 µM,14%
same,growth inhibition,[4]; [16],48%
same,growth inhibition,[4]; at 11.0 µM,14%
same,growth inhibition,[4]; at 33.0 µM,47%
same,growth inhibition,[4]; [17],48%
same,growth inhibition,[4]; at 50.0 µM,71.3% (active)
same,growth inhibition,[4]; at 100.0 µM,82% (active)
same,growth inhibition,[5]; at 1.2 µM,-1%
same,growth inhibition,[5]; at 3.7 µM,2%
same,growth inhibition,[5]; [16],0%
same,growth inhibition,[5]; at 11.0 µM,2%
same,growth inhibition,[5]; at 33.0 µM,8%
same,growth inhibition,[5]; [17],0%
same,growth inhibition,[5]; at 50.0 µM,18.6%
same,growth inhibition,[5]; at 100.0 µM,85% (active)
same,growth inhibition,[6]; at 1.2 µM,1%
same,growth inhibition,[6]; at 3.7 µM,6%
same,growth inhibition,[6]; at 11.0 µM,2%
same,growth inhibition,[6]; at 33.0 µM,50%
same,growth inhibition,[6]; at 100.0 µM,91% (active)
same,growth inhibition,[7]; [16],31%
same,growth inhibition,[7]; [17],31%
same,growth inhibition,[7]; at 50.0 µM,49.8%
same,growth inhibition,[8]; at 1.2 µM,-9%
same,growth inhibition,[8]; at 3.7 µM,0%
same,growth inhibition,[8]; at 11.0 µM,-4%
same,growth inhibition,[8]; at 33.0 µM,1%
same,growth inhibition,[8]; at 100.0 µM,80% (active)
same,growth inhibition,[9]; [16],7%
same,growth inhibition,[9]; [17],7%
same,growth inhibition,[9]; at 50.0 µM,70% (active)
same,growth inhibition,[10]; at 1.2 µM,-1%
same,growth inhibition,[10]; at 3.7 µM,-1%
same,growth inhibition,[10]; [16],5%
same,growth inhibition,[10]; at 11.0 µM,0%
same,growth inhibition,[10]; at 33.0 µM,37%
same,growth inhibition,[10]; [17],5%
same,growth inhibition,[10]; at 50.0 µM,60.9%
same,growth inhibition,[10]; at 100.0 µM,84% (active)
same,growth inhibition,[11]; at 1.2 µM,0%
same,growth inhibition,[11]; at 3.7 µM,2%
same,growth inhibition,[11]; at 11.0 µM,2%
same,growth inhibition,[11]; at 33.0 µM,29%
same,growth inhibition,[11]; at 100.0 µM,86% (active)
same,growth inhibition,[12]; at 1.2 µM,-3%
same,growth inhibition,[12]; at 3.7 µM,5%
same,growth inhibition,[12]; at 11.0 µM,-4%
same,growth inhibition,[12]; at 33.0 µM,31%
same,growth inhibition,[12]; at 100.0 µM,84% (active)
same,growth inhibition,[13]; at 1.2 µM,1%
same,growth inhibition,[13]; at 3.7 µM,3%
same,growth inhibition,[13]; at 11.0 µM,4%
same,growth inhibition,[13]; at 33.0 µM,33%
same,growth inhibition,[13]; at 100.0 µM,87% (active)
same,growth inhibition,[14]; [16],0%
same,growth inhibition,[14]; [17],0%
same,growth inhibition,[14]; at 50.0 µM,58.4%
same,growth inhibition,[15]; at 1.2 µM,2%
same,growth inhibition,[15]; at 3.7 µM,9%
same,growth inhibition,[15]; at 11.0 µM,23%
same,growth inhibition,[15]; at 33.0 µM,41%
same,growth inhibition,[15]; at 100.0 µM,80% (active)

# Reference: PubChem BioAssay (NCI)
